# Assay outcomes (PubChem BioAssay)
# Rows were chosen to be rich in hits. Some 3.4% of all compounds tested hit in one or more screens of this group.
# NRP1-CendR mod – modulators of CendR peptide binding to NRP-1, primary screen, biochemical, fluorescence polarization, uHTS. Neuropilin-1 (Homo sapiens), O14786. FAM-RPARPAR peptide binding to NRP-1. inhibition, % at 25 µM. 360,000 compounds, 0.85% hits. AID 602438, 2012;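 active means inhibition or corrected inhibition above about 18%, plus a signal ratio from 0.5 to 1.5, limit read from the data, passing the limit was not always enough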
# KLK7 zymogen act – proKLK7 zymogen activators, primary screen, biochemical, fluorescence intensity | purified proKLK7, EDANS-DABCYL substrate fluorescence; 100% is mature enzyme control, 0% vehicle | 370,000 compounds, 0.9% hits | Kallikrein-7 (Homo sapiens), P49862 | activation, % at 7 µM | AID 652039, 2013;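 active means activation above the mean of all tested compounds plus 3 SD, computed per campaign excluding outliers beyond control limits, cut at about 13% in these data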
# sPLA2-III inh – human group III sPLA2 inhibitors, primary screen, biochemical, QFRET, BODIPY PC-A2 liposome substrate | AID 743126, 2013 | QFRET BODIPY PC-A2 liposome hydrolysis, fluorescence | 370,000 compounds, 0.56% hits | inhibition, % at 12.2 µM | Group 3 secretory phospholipase A2 (Homo sapiens), Q9NZ20;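 active means inhibition above mean plus 3 SD of compounds lying within the high and low control bounds, cut at about 19% in these data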;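 further: 0% = median of test compound wells and 100% = no enzyme DMSO wells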
# ADAM17 inh – ADAM17 inhibitors, primary screen, biochemical, QFRET | recombinant ADAM17, EDANS/DABCYL FRET peptide cleavage | AID 720648, 2013 | inhibition, % at 6.95 µM | 370,000 compounds, 0.83% hits | Disintegrin and metalloproteinase domain-containing protein 17 (Homo sapiens), P78536;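 active means inhibition above the mean of compounds lying between control limits plus 3 SD, set per campaign, cut at about 8.5% in these data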;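 further: 0% = DMSO-only wells as the low control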
# ADAM10 inh – human ADAM10 inhibitors, primary screen, biochemical, QFRET, HTS; recombinant ADAM10, EDANS/DABCYL FRET peptide cleavage, 3 h; inhibition, % at 7 µM; 370,000 compounds, 0.62% hits;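 active means inhibition above a per-campaign cutoff equal to the mean of compounds falling between control-based bounds plus 3 SD, cut at about 20% in these data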;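 further: 0% = DMSO wells while the 100% control is not disclosed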
# Active calls of the source: *; i = inactive; · = not tested or not shown.
SMILES,NRP1-CendR mod,KLK7 zymogen act,sPLA2-III inh,ADAM17 inh,ADAM10 inh
O=C(/C=C/c1ccco1)N/C(=C\c1ccccc1)C(=O)NCCc1nc2ccccc2[nH]1,40*,0,-12,5,8
C[C@H]1[C@H](NC(=O)c2ccc(Cl)c(C(F)(F)F)c2)CC[C@@]23CCCN2C(=O)CCC[C@@H]13,·,·,-2,0,0
Cc1ccc(F)c([C@H]2[C@@H]3C=CCC[C@@]3(C)C(=O)N2Cc2ccccc2)c1,28*,0,5,0,14
O=C1c2cc([N+](=O)[O-])cc3cc([N+](=O)[O-])cc(c23)C(=O)N1c1ccccn1,28*,1,17,-2,-1
COc1ccc(OC)c(NC(=O)c2cc3n(n2)C(C(F)(F)F)CC(c2ccc4c(c2)OCO4)N3)c1 (stereo unspecified),-1,-1,-2,8,15
CCn1nc(NC(C)=O)c2cc3cccc(C)c3nc21,-2,2,0,-7,-23
Cc1ccccc1Nc1cc(=O)oc2ccccc12,22*,0,-4,-5,-4
Brc1cccc(Cn2ccc3ccc(-c4ccc5ccn(Cc6cccc(Br)c6)c5c4)cc32)c1,·,-4,0,-7,-21
Cc1ccc(/C=c2\s/c(=C(/C#N)C(=O)N3CCCC3)n(Cc3ccco3)c2=O)s1,-29,0,-6,2,20*
COCCNC(=O)[C@]1(C#N)CC(=O)N(C)[C@@H]1c1ccccc1,·,0,4,1,0
O=C(CCn1c(=O)oc2ccccc21)N1CCN(c2ccccc2F)CC1,-13,1,1,-7,-4
Cc1ccc(NC(=S)Nc2cccc3ccccc23)cc1,28*,-22,13,-83,-268
COc1ccc(NC(=O)Cn2nnc(C(N)=O)c2N)c(OC)c1,33*,-1,11,3,10
Cc1ccc(S(=O)(=O)c2ncccc2N)cc1,56*,0,6,-28,-68
CC1=C(C(=O)OCC2CCCO2)C(c2ccccc2)NC(=O)N1 (stereo unspecified),28*,0,-1,-1,-5
Cc1ccc(NC(=O)C(C)N2C(=O)c3ccccc3C2=O)cc1 (stereo unspecified),27*,0,8,-9,-5
Cc1ccc(-c2nnc(NC(=O)COc3ccc(F)cc3Cl)o2)cc1C,·,·,-8,-3,-2
CC(Oc1ccccc1)C(=O)NC1=NCCS1 (stereo unspecified),33*,0,0,0,3
COc1cccc(NC(=O)CN(C)C(=O)c2cn(-c3ccccc3)nc2-c2cccnc2)c1,-5,0,-4,-9,-9
Cc1ccc(NC(=O)C2CCCN2C(=O)NC2CCCCC2)cc1C (stereo unspecified),28*,1,6,1,10
CC(C)C[C@@H](CSc1ccc(Br)cc1)N1CCN(C)CCC1=O,10,0,-3,-6,-2
O=C(Nc1cc(Sc2ccccn2)cc([N+](=O)[O-])c1)c1cccc(F)c1,-24,0,-14,11*,16
C=CCOc1ccc(CNC(C)(C)C)cc1OC,24*,0,-4,1,-1
CC(=O)Nc1c(-c2ccc(C(F)(F)F)cc2)nc2ncccn12,·,11,2,-167,i
COC(=O)[C@H](C(C)C)N(Cc1cn(Cc2ccccc2)nn1)S(=O)(=O)c1ccc(F)cc1Br,·,0,-3,5,12
Cc1ccc(S(=O)(=O)N2CCC[C@H]2C(=O)NC2=NCCS2)cc1,24*,0,-8,-1,3
CS(=O)(=O)c1ccc(Cl)c(NC(=O)COC(=O)c2ccc(S(=O)(=O)N3CCCC3)cc2)c1,22*,0,1,-2,-3
CC(C)c1ccc(NC2CCCN(C(=O)c3cscn3)C2)cc1 (stereo unspecified),21*,0,3,4,0
